The nature of experiment [1]: qHTS assay for small molecules that induce genotoxicity in human embryonic kidney cells expressing luciferase-tagged ATAD5 (AID 651632). Note: nearly all actives have a fitted effect of over 15% in size. In a few lines: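 ATAD5-luc HEK293T, 2,000 cells/well; cpd or DMSO pin-transferred; 16 hr, 37C/5% CO2; Amplite 30 min RT; luminescence.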
Experiment [2] is described as follows: qHTS assay for small molecule agonists of the p53 signaling pathway - cell viability (AID 651633; calls by dose curve;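 note: p53RE-bla HCT reporter cells with a stable beta-lactamase p53 reporter; series mostly up to about 83 µM; nearly all actives have a fitted effect of over 30% in size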). In a few lines:
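p53RE-bla cells, seeded at 4,000 per well and rested 5 h at 37 C/5% CO2, received compounds in DMSO for 16 h at 37 C. CellTiter-Glo was then added, and luminescence was read after 30 min at room temperature to gauge cytotoxicity.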
Background: In qHTS, concentration-response curves come from the screen itself.

Experiment [3] is described as follows: qHTS assay for small molecules that induce genotoxicity in human embryonic kidney cells expressing luciferase-tagged ATAD5 - cell viability (AID 651634; calls by dose curve; note: nearly all actives have a fitted effect of over 25% in size). In a few lines:
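Fluorescence from CellTiter-Fluor, reporting protease activity within live cells, served as the viability read-out. HEK293T cells carrying luciferase-tagged ATAD5 had been treated with compound for 15.5 hr at 37C.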

Experiment [4] can be described thus: qHTS assay for small molecule disruptors of the mitochondrial membrane potential - cell viability (AID 720634; calls by dose curve;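 note: human HepG2 liver cancer cells; series mostly up to about 83 µM; nearly all actives have a fitted effect of over 20% in size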). In a few lines: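 Cells: HepG2, 2,000/well, attached overnight. Compound 1 hr, 37 C/5% CO2. +m-MPI dye, +CellTiter-Glo 30 min RT. Readout: luminescence (ATP).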
Experiment [5] can be described thus: qHTS assay to test for compound auto fluorescence at 590 nm (red) in HepG2 cells (AID 720674). Put shortly:
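Compound auto-fluorescence is scored relative to Rose Bengal sodium, measured at 540/590 nm in live HepG2 cultures after 1 hr compound contact (37 C, 5% CO2).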

A short description of experiment [6]: qHTS assay to test for compound auto fluorescence at 535 nm (green) in HepG2 cells (AID 720675).
A short description of experiment [7]: qHTS assay to test for compound auto fluorescence at 460 nm (blue) in HEK293 cells (AID 720678). Put shortly: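 HEK293, 2,000 cells/well, 10% dialyzed FBS; attach 4-5 hr 37C; pin compound or DMSO; o/n 37C/5% CO2; fluorescence 405/460 nm; triamterene-equivalent units.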
Experiment [8] is described as follows: qHTS assay to test for compound auto fluorescence at 590 nm (red) in HEK293 cells (AID 720679). In a few lines:
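Intensity at 540nm excitation and 590nm emission is reported as Rose Bengal sodium-equivalent autofluorescence. Measurements followed overnight exposure (37C, 5% CO2) of HEK293 cells, 2,000 per well, to 23 nL compound.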

The nature of experiment [9]: qHTS assay to test for compound auto fluorescence at 535 nm (green) in HEK293 cells (AID 720680).
The nature of experiment [10]: qHTS assay to test for compound auto fluorescence at 460 nm (blue) in HEK293 cell free culture (AID 720681). Put shortly: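 Test compounds were pinned into cell-free culture medium (DMEM with 10% FBS) and fluorescence was read directly at Ex/Em 405/460 nm. Signals were expressed as fluorescence equivalents of triamterene, with DMSO vehicle as control.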
The nature of experiment [11]: qHTS assay to test for compound auto fluorescence at 535 nm (green) in HEK293 cell free culture (AID 720682). In a few lines:
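Cell-free medium (DMEM, 10% FBS) receives compound or DMSO by pintool. Plate read directly at Ex 485/Em 535 nm. Signal converted to fluorescein equivalency.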

A short description of experiment [12]: qHTS assay to test for compound auto fluorescence at 590 nm (red) in HEK293 cell free culture (AID 720683). In a few lines:
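Tox21 10K library compounds were pinned into cell-free DMEM with 10% FBS and fluorescence was read at excitation 540 nm. Activity is expressed as Rose Bengal sodium equivalency.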

Experiment [13] is described as follows: qHTS assay to test for compound auto fluorescence at 590 nm (red) in HepG2 cell free culture (AID 720684). Put shortly: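 Measured in medium alone (MEM containing 10% FBS) following pintool addition of compound; emission at 590 nm with 540 nm excitation, referenced to Rose Bengal sodium.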
Experiment [14] in a line: qHTS assay to test for compound auto fluorescence at 460 nm (blue) in HepG2 cell free culture (AID 720685). In a few lines:
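Compound (23 nL) or DMSO pinned into cell-free MEM with 10% FBS; blue fluorescence read at 405/460 nm excitation/emission, expressed as auto-fluorescence equivalency to triamterene.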

Experiment [15] is described as follows: qHTS assay to test for compound auto fluorescence at 535 nm (green) in HepG2 cell free culture (AID 720686).
The nature of experiment [16]: qHTS assay to test for compound auto fluorescence at 460 nm (blue) in HepG2 cells (AID 720687). Put shortly:
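Cells (2,000/well in MEM with 10% FBS) attached overnight at 37 C, then were exposed to compound or DMSO for 1 hr at 37 C, 5% CO2. Fluorescence read at Ex/Em 405/460 nm, expressed as triamterene-equivalent signal.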

Experiment [17] concerns the target Glucocorticoid receptor (Homo sapiens) (UniProt P04150). Description: qHTS assay to identify small molecule agonists of the glucocorticoid receptor (GR) signaling pathway (AID 720691; active = well fitted activation curve with a large enough effect in the signal ratio in the repeat runs, not every such curve was filed as active; the % refers to the signal ratio). Put shortly:
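Fluorescence intensity from LiveBLAzer B/G FRET substrate (2 h, room temperature) reports beta-lactamase expression driven by the glucocorticoid response element in GR-bla HeLa cells after 18 h compound exposure at 37 C.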

Experiment [18] shares this target. Kind of experiment: qHTS assay to identify small molecule antagonists of the glucocorticoid receptor (GR) signaling pathway (AID 720692; active = well fitted inhibition curve with a large enough effect in the signal ratio in the repeat runs, not every such curve was filed as active; the % refers to the signal ratio). In a few lines: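 HeLa GR-bla cells; cmpd + dex 5 nM final, 18 h 37 C; LiveBLAzer B/G FRET substrate 2 h RT; fluorescence intensity read. Antagonist mode, qHTS.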
Experiment [19] is described as follows: qHTS assay for small molecule disruptors of the mitochondrial membrane potential (AID 720635). Note: potency is the fitted concentration of half-maximal effect. In a few lines:
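HepG2 cells (2,000/well) attached overnight at 37C, then took compound for 1 hr at 37C, 5% CO2. Mito-MPS dye was added for 30 min; fluorescence was read at 490/535 nm (monomers) and 540/590 nm (aggregates).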

Where “and” joins values, the source holds several entries; their conditions need not be identical. Equal values may be shown once. Records with an inconclusive call do not appear. Calls of active or inactive are those of the source. Unless noted, calls come from the whole dose curve; as a rule, active = well fitted curve in the direction sought with a large enough effect in the repeat runs; inconclusive = weak or mixed curves; inactive = no such curve, though single readings can be large; an effect the other way counts as inactive or inconclusive.

Chain of Glucocorticoid receptor (Homo sapiens) (P04150 whole entry, looked up): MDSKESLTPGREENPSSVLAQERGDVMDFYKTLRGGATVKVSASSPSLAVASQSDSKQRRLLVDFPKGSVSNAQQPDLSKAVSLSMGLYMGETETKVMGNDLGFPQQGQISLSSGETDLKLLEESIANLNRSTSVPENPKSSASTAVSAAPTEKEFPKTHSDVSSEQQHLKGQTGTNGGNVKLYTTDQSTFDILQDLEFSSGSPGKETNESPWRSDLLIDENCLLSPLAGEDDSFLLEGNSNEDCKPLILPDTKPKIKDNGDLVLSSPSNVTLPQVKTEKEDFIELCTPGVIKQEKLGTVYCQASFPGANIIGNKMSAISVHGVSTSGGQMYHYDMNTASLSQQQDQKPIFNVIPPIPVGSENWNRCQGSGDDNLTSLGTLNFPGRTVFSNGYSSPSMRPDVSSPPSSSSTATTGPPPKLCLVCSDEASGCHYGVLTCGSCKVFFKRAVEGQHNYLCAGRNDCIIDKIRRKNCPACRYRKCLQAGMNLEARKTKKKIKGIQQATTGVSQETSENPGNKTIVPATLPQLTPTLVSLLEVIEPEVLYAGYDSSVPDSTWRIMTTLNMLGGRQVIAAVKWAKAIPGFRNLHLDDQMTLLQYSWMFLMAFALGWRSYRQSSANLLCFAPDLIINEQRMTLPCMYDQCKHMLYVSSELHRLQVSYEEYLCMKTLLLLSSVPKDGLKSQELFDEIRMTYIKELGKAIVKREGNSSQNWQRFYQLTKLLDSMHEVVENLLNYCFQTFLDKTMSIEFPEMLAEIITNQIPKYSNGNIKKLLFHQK

Regarding `O=C(Cc1ccccc1)c1ccccc1`, the Potency result in [1], in [2], in experiment [3], in [4], in [17] and in [18] was “inactive” throughout. Also, the compound was called inactive in experiment [5], in experiment [6], in [7], in experiment [8], in experiment [9] and in experiment [10]. In addition, the outcome in experiment [11], in [12], in experiment [13], in [14], in experiment [15] and in [16] was inactive.
Regarding `CCSCc1ccccc1OC(=O)NC`, the Potency entry in [1], in experiment [2], in experiment [3] and in experiment [4] was “inactive” in each case. For the same compound, the outcome in experiment [5], in experiment [6], in [8], in [9], in [10] and in experiment [11] was inactive. In addition, the result in experiment [12], in experiment [14], in experiment [15] and in experiment [16] was inactive.
Turning to `CC(C)(C)c1ccc(CCOc2ncnc3ccccc23)cc1`, the Potency result in experiment [1], in [2], in experiment [3], in [4] and in experiment [19] was “inactive” throughout. In addition, the compound was called inactive in [5], in [6], in experiment [7], in experiment [8], in [9] and in experiment [10]. For the same compound, the outcome in experiment [11], in [12], in experiment [14], in [15] and in experiment [16] was inactive.
For `CCc1ccccc1N`, the Potency entry in [1], in experiment [2], in [3], in [4] and in [17] was “inactive” in each case. For the same compound, the outcome in experiment [5], in experiment [6], in experiment [7], in [8], in experiment [9] and in experiment [10] was inactive. Also, the compound was called inactive in [11], in [12], in experiment [13], in experiment [14], in experiment [15] and in experiment [16].
In the case of `CCCN(CCC)c1c([N+](=O)[O-])cc(C(C)C)cc1[N+](=O)[O-]`, the Potency result in [1], in [2], in [3] and in [4] was “inactive” each time. The outcome in experiment [5], in experiment [6], in experiment [7], in experiment [8], in experiment [9] and in [10] was inactive. Besides, the compound was called inactive in experiment [11], in experiment [12], in experiment [14], in experiment [15] and in [16].
Regarding `COc1ccc(C(=O)c2c(C)n(CCN3CCOCC3)c3ccccc23)cc1`, the Potency entry in experiment [1], in [2], in experiment [3], in experiment [4] and in [17] was “inactive” each time. In addition, the compound was classed as inactive in [5], in experiment [6], in experiment [8], in experiment [9], in [10] and in experiment [11]. Further, the call in experiment [12], in experiment [13], in experiment [14], in experiment [15] and in experiment [16] was inactive.
`Cc1nc(N(C)C)nc(OC(=O)N(C)C)c1C`: the Potency result in experiment [1], in experiment [2], in [3], in experiment [4], in experiment [19] and in experiment [17] was “inactive” throughout. In [18], the Potency entry is “inactive”. Besides, the call in experiment [5], in [6], in [7], in experiment [8], in experiment [9] and in experiment [10] was inactive. The result in experiment [11], in experiment [12], in experiment [13], in [14], in experiment [15] and in [16] was inactive.
In the case of `COc1ccc(C(O)(c2cncnc2)C2CC2)cc1` (centres undefined), the Potency entry in [1], in experiment [2], in experiment [3], in [4], in experiment [17] and in experiment [18] was “inactive” throughout. The result in [5], in experiment [6], in experiment [7], in experiment [8], in experiment [9] and in [10] was inactive. In addition, the compound was classed as inactive in [11], in experiment [12], in [13], in experiment [14], in experiment [15] and in experiment [16].
As to `C[N+]1(CCF)[C@@H]2CC[C@H]1CC(OC(=O)C(O)(c1ccccc1)c1ccccc1)C2` (some centres undefined), the Potency result in [1], in [2], in experiment [3], in experiment [4] and in [18] was “inactive” in each case. The outcome in experiment [5], in experiment [6], in experiment [8], in [9], in [10] and in experiment [11] was inactive. Besides, the compound was called inactive in experiment [12], in experiment [13], in experiment [14], in [15] and in experiment [16].
On to `CCOC(=O)C1OC1(C)c1ccccc1` (centres undefined), for which the Potency result in [1], in experiment [2], in experiment [3], in [4], in [17] and in [18] was “inactive” each time. The outcome in experiment [5], in experiment [6], in experiment [7], in [8], in experiment [9] and in experiment [10] was inactive. Moreover, the compound was classed as inactive in experiment [11], in experiment [14], in experiment [15] and in experiment [16].
Regarding `c1ccc2sc(SNC3CCCCC3)nc2c1`, the Potency result in [1], in experiment [2], in [3], in [4] and in [18] was “inactive” each time. Also, the Potency in [19] was 67.8 µM (active) and 54.5 µM (active). The result in experiment [5], in experiment [6], in experiment [7], in [8], in experiment [9] and in experiment [10] was inactive. Moreover, the call in experiment [11], in experiment [12], in [14], in [15] and in experiment [16] was inactive.
For `CCOC(=O)NC(O)C(Cl)(Cl)Cl` (centres undefined), the Potency result in experiment [1], in [2], in experiment [3] and in [4] was “inactive” throughout. Besides, the result in experiment [5], in [6], in [8], in experiment [9], in [10] and in experiment [11] was inactive. Moreover, the call in experiment [12], in [13], in [14], in [15] and in experiment [16] was inactive.
Take `C[N+]1(CCC(C(N)=O)(c2ccccc2)c2ccccc2)CCCCC1`: the Potency result in [1], in experiment [2], in [3], in experiment [4], in experiment [19] and in experiment [17] was “inactive” in each case. Also, the Potency entry in experiment [18] was “inactive”. Further, the outcome in [6], in experiment [7], in experiment [8], in [9], in experiment [10] and in [11] was inactive. Besides, the outcome in experiment [12], in experiment [14], in [15] and in [16] was inactive.
